# In the library only some 0.69% were active in any assay of this set; here they are far more common.
# UBC9 SUMO inh: inhibitors of in vitro SUMOylation cascade, primary screen, biochemical, HTRF, uHTS | inhibition, % at 35 µM | HTRF SUMOylation assay, SAE1/SAE2 + UBC9 | SUMO-conjugating enzyme UBC9 (Homo sapiens), P63279 | 0.36% of 290,000 active; in the data active = inhibition above about 50%, passing the limit was not always enough
# Target sequence (P63279 whole entry, looked up): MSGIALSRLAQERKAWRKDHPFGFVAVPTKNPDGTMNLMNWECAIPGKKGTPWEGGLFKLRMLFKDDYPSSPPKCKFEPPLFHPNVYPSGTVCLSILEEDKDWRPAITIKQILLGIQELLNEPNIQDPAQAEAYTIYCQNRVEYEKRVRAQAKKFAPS
# PERK inh: block of dimerizer-induced PERK translation repression, primary screen, PERK inhibitor project, CHO PERK-DD cells, SEAP luminescence, HTS; 0.17% of 220,000 active; inhibition, % at 5.6 µM; AID 1416, 2008; CHO PERK-DD fusion, SEAP luminescence translation reporter;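 active = inhibition above the mean inhibition of all tested compounds plus 3 SD, set separately per screening campaign, cut at about 2.9% in these data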;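 also: PERK kinase domain activated by AP20187 dimerizer at 100 nM; 0% = DMSO with dimerizer and 100% = rapamycin at 8.4 µM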
# DTT redox prof: compounds producing H2O2 with reducing agent – biochemical, NIH compound library profiling, artefact control for MLSCN library redox annotation, primary screen. DTT-dependent redox cycling H2O2, phenol red/HRP absorbance; 100% = 100 µM peroxide control, 0% = buffer. activation, % at 10 µM. 0.03% of 200,000 active;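 active = activation of at least 50% relative to the plate's high and low controls in the primary single-dose screen; inactive = activation below 50%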;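 also: compound incubated with DTT at 0.8 mM final as the reducing agent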
# p97 inhibitor: inhibitors of human p97 ATPase, primary screen, biochemical; recombinant p97 ATPase, Kinase-Glo ATP luminescence, 3 h; inhibition, % at 8 µM; 0.42% of 220,000 active; in the data active = inhibition above about 15%;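 also: 0% = DMSO vehicle and 100% = wells lacking enzyme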
# p97 inh conf: p97 ATPase inhibitors, retest, confirmation, biochemical | shares compounds with p97 inhibitor | AID 1517, 2009 | inhibition, % at 8 µM | recombinant p97 ATPase, Kinase-Glo ATP luminescence | 44% of 760 active;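 active = percent inhibition of p97 ATPase above a set limit, the primary screen's mean plus 3 SD, cut at about 15% in these data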;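 also: 0% = DMSO wells and 100% = wells lacking p97 protein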
# * = called active by the depositor; ? = inconclusive; . = no result given.
SMILES,UBC9 SUMO inh,PERK inh,DTT redox prof,p97 inhibitor,p97 inh conf
O=Cc1ccc(OCc2cccc(C(F)(F)F)c2)cc1O,22,2,-2,15*,19*
CCOC(=O)c1cn(C2CC2)c2c(F)c(F)c(F)cc2c1=O,3,1,1,1,.
COc1ccc(Nc2nc(-c3ccccc3)nc3ccccc23)cc1S(=O)(=O)N1CCOCC1,16,1,.,16*,13
CC(C)c1ccc(/C=C2\SC(=S)N(CCC(=O)N3CCCCC3CCO)C2=O)cc1 (stereo not given),-35,.,.,.,.
CCc1n[n+](CC(=O)c2ccccc2)c(N)s1,23,1,0,-10,.
CCCC(C(=O)NC1CCCC1)N(CCCN1CCOCC1)C(=O)c1snc(C(N)=O)c1N (stereo not given),4,0,0,16*,5
Cc1ccc(C)c(NC(=O)C2CC(=O)N(C3CCCCC3)C2)c1 (stereo not given),-4,.,.,.,.
COc1cccc(Nc2ccccc2C(=O)O)c1,-14,1,-1,16*,5
CCCCCn1c(NC(=O)c2ccco2)c(S(=O)(=O)c2ccc(C)cc2)c2nc3ccccc3nc21,.,-1,1,26*,10
Cc1ccc(C2=NN(C(=O)c3cccs3)C(c3ccccc3O)C2)cc1 (stereo not given),27,0,0,4,.
O=C(O)c1ccc2nc(-c3ccco3)c(-c3ccco3)nc2c1,?,2,0,26*,1
O=C(O)CCc1nc(-c2ccc(Cl)cc2)no1,-1,2,0,20*,4
CC1CCCC(NC(=O)CCn2c(=S)oc3ccccc32)C1C (stereo not given),22,0,.,3,.
CCCCn1c(NC(C)=O)c(C#N)c2nc3ccccc3nc21,102*,-1,2,30*,4
C#CCOCCOCCOCCNc1nc(N2CCN(C(=O)[C@H](CCCCN)n3cc([C@@H](N)CC(C)C)nn3)CC2)nc(N2CCN(C(=O)[C@H](Cc3cc4ccccc4[nH]3)n3cc([C@@H](N)Cc4ccc(O)cc4)nn3)CC2)n1,-1,1,0,21*,16*
N#Cc1c(N2CCN(c3ccc(F)cc3)CC2)nc(N)c2c(N)nc3c(c12)CC(=O)N3C1CC1,94,0,-1,13,.
O=C(C[n+]1cnn(CC(=O)c2ccc(Cl)cc2Cl)c1)c1ccc([N+](=O)[O-])cc1,-3,1,0,17*,3
C=CCn1c(NC(=O)c2ccccc2Cl)c(C#N)c2nc3ccccc3nc21,.,1,0,43*,28*
Oc1ccccc1Nc1nc(NCc2ccccc2)c2ccccc2n1,-12,2,0,26*,31*
Nc1c(-c2ccccc2)c(CSc2nc3ccccc3[nH]2)nn1-c1cccc(C(=O)O)c1,22,0,0,16*,7
CCOC(=O)CC(C#N)c1c[nH]c2ccccc12 (stereo not given),0,0,1,16*,9
COc1ccc2ccc3c(c2c1)N=CC1(O3)N(C)c2ccccc2C1(C)C (stereo not given),42,0,2,16*,8
Cc1cccc(NC(=O)C2CCCN(S(=O)(=O)c3ccc4[nH]c(=O)ccc4c3)C2)n1 (stereo not given),-3,.,.,.,.
CCCCSc1nc(CCC)cc(=O)[nH]1,7,-1,0,-5,.
CCCC(=O)Nc1ccc(C(N)=O)cc1,9,-1,0,2,.
SMILES,UBC9 SUMO inh,PERK inh,DTT redox prof,p97 inhibitor,p97 inh conf
CCCNC(=O)NC(=O)CN1C(=O)NC(C)(c2ccc3ccccc3c2)C1=O (stereo not given),-5,.,.,.,.
N/C(=N\O)c1cn(Cc2ccccc2Cl)c2ccccc12,10,.,.,.,.
COc1cccc(C(=O)Nc2ccc(N3CCN(C(=O)c4cccs4)CC3)cc2)c1,12,.,.,.,.
COc1ccc(-c2c(C)n([O-])c3c([n+]2=O)CCCCC3)cc1OC,5,0,0,-4,.
Oc1cccc2cc3cccc(O)c3c(O)c12,12,2,-1,15*,14
O=c1oc2ccccc2c2oc3cc(O)c(O)cc3c12,25,0,.,19*,22*
[O-]/C(=C(\C(=S)NCc1ccccc1)[n+]1ccccc1)c1ccc(Cl)cc1,-2,0,1,-3,.
Fc1cccc(F)c1/C=N/NC(=S)Nc1cccnc1,-1,1,-2,-1,.
CC(=O)NC(Cc1cccc(C)c1)C(=O)NC1CCN(C(=O)NCc2ccccc2)CC1 (stereo not given),-6,.,.,.,.
O=C(NC1(O)C(=O)c2ccccc2C1=O)c1c(Cl)cccc1Cl,95*,1,.,20*,41*
CC(=O)c1cccc(NC(=O)C2C(c3ccccc3)C2(Cl)Cl)c1 (stereo not given),4,2,0,28*,32*
N#Cc1c(-c2ccccc2)c(-c2ccccc2)nn(CC(=O)NNC(=O)Nc2ccc(Cl)cc2)c1=O,2,2,.,31*,27*
O=C(N/N=C/c1c[nH]c2ccccc12)c1cc(-c2ccc(-c3ccccc3)cc2)n[nH]1,26,0,-4,17*,11
CCCCn1c(NC(=O)c2ccc(Br)o2)c(S(=O)(=O)c2ccccc2)c2nc3ccccc3nc21,.,-1,0,46*,22*
Cc1ccccc1NC(=O)OCc1ccccc1,4,.,.,.,.
O=C1CC(N2CCOCC2)=NN1c1ccc([N+](=O)[O-])cc1,96,2,.,8,.
CC(C)c1ccc2c(c1)CCC1C(C)(CN)CCCC21C (stereo not given),-16,1,.,22*,14
CCOc1ccc(C(CC(=O)O)NC(=O)COc2ccccc2OC)cc1OC (stereo not given),10,0,-1,6,.
O=C(CSc1ncnc2scc(-c3ccccc3)c12)Nc1ccc(C(=O)O)cc1,8,1,.,20*,17*
COc1ccc(/C=N/Nc2nnc(-c3ccccc3)c(=O)[nH]2)cc1,19,-1,0,17*,38*
CC[N+](C)(C)CCN(Cc1ccc(Cl)cc1)c1ccccn1,2,1,0,15*,3
CCCCOc1ccc(CN2CCSCC2)cc1,-9,.,.,.,.
CCCC(=O)C1=C(O)C(C(=O)OC)C(C)(C)CC1=Nc1ccc(N)cc1 (stereo not given),21,0,-5,-6,.
O=C(C#Cc1cccc([N+](=O)[O-])c1)c1ccccc1,8,1,0,21*,25*
C#CCOCCOCCOCCNc1nc(N2CCN(C(=O)[C@H](Cc3ccc(O)cc3)n3cc([C@@H](N)CC(C)C)nn3)CC2)nc(N2CCN(C(=O)[C@H](Cc3ccc(O)cc3)n3cc([C@@H](N)CC(C)C)nn3)CC2)n1,-7,1,1,18*,14
O=C1NCCCCC1NC1CC(=O)N(c2ccccc2)C1=O (stereo not given),-2,2,-1,17*,9
O=C(Nc1ccncc1)c1sc2ccccc2c1Cl,10,1,-1,0,.
CCn1c(SCC(=O)N2CCCc3ccccc32)nnc1-c1c[nH]c2ccccc12,8,-1,1,2,.

# Screening results (PubChem)
